For 27 targets, NP40-soluble protein abundance results are on record in the supplement of paper PMC6411743.

± gives the standard deviation of the averaged measurements. About 5,400 targets were measured; listed, in parts, are those with the largest changes and a random draw of the rest.

Sequence of UniProt O14776 (O14776 whole entry): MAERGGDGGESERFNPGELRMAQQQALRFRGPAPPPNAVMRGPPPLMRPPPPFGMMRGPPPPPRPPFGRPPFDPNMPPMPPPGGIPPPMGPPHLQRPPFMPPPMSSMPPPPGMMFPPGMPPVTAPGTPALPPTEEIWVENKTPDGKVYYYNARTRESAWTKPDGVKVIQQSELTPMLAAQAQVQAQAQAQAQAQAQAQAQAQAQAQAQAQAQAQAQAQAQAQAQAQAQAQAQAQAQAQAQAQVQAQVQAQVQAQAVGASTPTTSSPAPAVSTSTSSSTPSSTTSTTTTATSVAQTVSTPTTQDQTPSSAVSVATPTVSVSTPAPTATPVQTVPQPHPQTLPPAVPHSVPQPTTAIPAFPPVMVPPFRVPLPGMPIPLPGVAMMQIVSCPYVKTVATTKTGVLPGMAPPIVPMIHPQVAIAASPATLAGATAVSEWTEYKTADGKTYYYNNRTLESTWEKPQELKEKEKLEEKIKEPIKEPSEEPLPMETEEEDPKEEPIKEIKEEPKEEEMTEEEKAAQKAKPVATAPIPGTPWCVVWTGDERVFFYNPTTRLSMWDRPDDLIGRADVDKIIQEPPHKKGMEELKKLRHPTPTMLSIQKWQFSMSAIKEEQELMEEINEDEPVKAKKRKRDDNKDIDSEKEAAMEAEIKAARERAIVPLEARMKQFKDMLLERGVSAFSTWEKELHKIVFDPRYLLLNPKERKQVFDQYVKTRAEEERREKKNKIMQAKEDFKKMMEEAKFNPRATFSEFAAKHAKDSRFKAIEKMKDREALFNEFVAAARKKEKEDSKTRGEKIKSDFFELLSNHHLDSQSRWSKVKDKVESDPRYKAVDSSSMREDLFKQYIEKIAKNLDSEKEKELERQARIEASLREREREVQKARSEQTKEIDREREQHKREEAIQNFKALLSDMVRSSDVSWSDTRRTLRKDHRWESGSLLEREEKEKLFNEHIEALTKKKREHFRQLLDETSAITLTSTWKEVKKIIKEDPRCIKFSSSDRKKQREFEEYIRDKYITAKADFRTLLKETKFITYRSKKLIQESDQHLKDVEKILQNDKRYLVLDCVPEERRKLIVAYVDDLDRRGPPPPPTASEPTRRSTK
Sequence of UniProt O15111 (O15111 whole entry): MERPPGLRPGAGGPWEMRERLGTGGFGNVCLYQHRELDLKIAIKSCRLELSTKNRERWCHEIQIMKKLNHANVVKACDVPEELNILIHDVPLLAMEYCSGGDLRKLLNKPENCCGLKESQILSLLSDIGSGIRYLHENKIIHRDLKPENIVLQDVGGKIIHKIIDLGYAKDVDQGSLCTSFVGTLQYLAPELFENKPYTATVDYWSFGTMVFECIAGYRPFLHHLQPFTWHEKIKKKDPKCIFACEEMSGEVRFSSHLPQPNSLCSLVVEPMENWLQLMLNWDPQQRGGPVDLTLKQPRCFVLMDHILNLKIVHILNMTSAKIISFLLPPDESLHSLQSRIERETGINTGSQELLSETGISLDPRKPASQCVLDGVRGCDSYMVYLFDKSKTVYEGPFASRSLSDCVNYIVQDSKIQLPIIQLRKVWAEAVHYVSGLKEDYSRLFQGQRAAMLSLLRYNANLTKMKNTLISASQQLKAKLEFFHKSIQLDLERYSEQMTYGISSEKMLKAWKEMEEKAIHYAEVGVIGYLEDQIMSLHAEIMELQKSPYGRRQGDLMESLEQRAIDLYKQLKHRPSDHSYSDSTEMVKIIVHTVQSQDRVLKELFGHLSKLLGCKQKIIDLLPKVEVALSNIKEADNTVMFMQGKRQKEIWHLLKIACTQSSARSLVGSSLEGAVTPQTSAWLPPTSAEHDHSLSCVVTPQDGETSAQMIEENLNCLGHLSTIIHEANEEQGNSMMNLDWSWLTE
Sequence of UniProt P50897 (P50897 whole entry): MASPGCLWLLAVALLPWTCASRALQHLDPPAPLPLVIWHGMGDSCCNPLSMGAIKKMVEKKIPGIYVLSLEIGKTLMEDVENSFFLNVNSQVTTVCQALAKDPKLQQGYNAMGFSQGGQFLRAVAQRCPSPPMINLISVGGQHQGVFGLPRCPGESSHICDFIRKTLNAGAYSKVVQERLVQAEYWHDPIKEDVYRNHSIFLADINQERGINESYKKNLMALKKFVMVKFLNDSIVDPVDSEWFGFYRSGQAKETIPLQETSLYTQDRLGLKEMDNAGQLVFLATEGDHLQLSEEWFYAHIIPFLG
Sequence of UniProt P12931 (P12931 whole entry, looked up): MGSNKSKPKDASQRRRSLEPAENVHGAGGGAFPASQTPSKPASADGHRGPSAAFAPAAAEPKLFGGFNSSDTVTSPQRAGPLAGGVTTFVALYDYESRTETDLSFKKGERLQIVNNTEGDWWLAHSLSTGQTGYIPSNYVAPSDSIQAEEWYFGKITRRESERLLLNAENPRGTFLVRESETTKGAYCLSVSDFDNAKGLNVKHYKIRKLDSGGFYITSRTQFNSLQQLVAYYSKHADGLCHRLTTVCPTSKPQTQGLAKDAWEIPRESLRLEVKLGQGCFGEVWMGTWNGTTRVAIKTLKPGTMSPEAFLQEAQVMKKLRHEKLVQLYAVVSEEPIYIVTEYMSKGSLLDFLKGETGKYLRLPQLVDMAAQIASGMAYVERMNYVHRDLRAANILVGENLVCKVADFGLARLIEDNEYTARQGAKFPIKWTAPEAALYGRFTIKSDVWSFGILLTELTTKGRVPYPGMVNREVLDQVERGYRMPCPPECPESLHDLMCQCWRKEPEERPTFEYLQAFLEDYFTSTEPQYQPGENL
Sequence of UniProt O43665 (O43665 whole entry): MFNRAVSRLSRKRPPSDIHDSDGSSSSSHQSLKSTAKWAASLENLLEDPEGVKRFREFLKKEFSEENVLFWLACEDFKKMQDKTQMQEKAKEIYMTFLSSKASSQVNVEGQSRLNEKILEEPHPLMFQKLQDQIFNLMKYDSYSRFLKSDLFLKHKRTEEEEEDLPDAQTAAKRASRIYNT
Sequence of UniProt O00567 (O00567 whole entry): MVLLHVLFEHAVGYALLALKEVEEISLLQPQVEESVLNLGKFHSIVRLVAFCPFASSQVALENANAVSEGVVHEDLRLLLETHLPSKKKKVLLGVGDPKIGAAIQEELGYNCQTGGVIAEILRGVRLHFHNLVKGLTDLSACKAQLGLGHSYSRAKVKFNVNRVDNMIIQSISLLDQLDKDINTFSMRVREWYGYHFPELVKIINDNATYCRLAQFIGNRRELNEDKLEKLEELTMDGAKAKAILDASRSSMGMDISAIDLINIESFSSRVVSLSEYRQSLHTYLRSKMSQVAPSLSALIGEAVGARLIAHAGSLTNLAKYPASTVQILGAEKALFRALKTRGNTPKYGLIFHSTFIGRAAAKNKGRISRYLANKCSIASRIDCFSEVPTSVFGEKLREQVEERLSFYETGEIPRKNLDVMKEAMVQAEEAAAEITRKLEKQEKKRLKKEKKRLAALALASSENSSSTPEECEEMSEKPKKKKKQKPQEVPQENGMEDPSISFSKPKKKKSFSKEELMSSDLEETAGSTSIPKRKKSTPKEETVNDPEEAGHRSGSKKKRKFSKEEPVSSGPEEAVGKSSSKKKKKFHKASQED
Sequence of UniProt P11388 (P11388 whole entry): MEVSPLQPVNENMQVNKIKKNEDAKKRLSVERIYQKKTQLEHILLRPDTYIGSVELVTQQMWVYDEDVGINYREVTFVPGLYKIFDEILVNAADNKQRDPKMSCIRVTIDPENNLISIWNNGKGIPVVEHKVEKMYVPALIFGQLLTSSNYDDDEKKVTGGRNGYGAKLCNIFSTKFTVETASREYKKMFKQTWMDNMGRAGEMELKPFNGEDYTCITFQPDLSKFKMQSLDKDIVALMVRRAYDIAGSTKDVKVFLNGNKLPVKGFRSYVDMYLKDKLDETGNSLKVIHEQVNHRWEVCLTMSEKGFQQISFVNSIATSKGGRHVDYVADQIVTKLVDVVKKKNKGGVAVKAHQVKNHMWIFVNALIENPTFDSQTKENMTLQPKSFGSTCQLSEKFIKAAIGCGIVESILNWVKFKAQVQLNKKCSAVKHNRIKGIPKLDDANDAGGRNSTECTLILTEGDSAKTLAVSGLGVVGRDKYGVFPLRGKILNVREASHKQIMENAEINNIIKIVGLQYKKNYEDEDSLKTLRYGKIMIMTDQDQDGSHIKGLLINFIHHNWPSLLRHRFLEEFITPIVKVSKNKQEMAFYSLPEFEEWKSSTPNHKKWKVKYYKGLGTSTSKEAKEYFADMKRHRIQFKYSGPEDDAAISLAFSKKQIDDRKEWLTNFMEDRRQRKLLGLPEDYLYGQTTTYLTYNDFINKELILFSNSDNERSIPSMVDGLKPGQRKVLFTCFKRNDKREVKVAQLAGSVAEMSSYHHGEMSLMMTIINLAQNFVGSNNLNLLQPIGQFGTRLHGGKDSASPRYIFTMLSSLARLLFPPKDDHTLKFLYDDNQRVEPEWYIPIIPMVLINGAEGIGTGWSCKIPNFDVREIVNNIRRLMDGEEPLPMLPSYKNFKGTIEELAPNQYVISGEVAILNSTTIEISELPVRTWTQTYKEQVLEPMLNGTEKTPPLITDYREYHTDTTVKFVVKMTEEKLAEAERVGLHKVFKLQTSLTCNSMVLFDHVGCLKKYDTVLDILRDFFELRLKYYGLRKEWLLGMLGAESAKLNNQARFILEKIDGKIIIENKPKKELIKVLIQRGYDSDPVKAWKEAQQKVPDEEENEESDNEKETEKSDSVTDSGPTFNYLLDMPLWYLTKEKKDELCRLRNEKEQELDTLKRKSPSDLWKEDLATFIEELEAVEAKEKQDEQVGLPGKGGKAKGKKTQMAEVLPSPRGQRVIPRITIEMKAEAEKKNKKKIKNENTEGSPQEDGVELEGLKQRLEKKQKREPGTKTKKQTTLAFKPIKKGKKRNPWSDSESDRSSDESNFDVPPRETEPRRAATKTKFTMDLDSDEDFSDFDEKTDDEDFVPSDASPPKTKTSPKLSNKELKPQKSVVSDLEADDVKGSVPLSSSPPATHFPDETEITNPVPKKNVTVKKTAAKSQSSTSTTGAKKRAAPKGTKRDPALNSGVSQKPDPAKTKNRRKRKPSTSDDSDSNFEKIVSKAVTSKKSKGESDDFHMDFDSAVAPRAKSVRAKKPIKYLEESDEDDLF

Compound in the experiment: Nc1nc2c(ncn2[C@@H]2O[C@H](COP(=O)(O)OP(=O)(O)OP(=O)(O)O)[C@@H](O)[C@H]2O)c(=O)[nH]1 [guanosine triphosphate]
Kind of experiment: NP40-soluble protein abundance relative to vehicle (solubility fold change) (ratio); higher = more soluble protein in presence of GTP. Conditions: concentration: 6mM. The procedure, abridged:
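Jurkat crude lysate prepared with a Dounce homogeniser was treated at eight concentrations spanning 0.1 to 10 mM, 10 min at room temperature then 3 min at 37 °C. Solubilisation with 0.8% NP40 and benzonase and ultracentrifugation preceded TMT labelling of the supernatant for LC-MS/MS. Fold change against the detergent-processed vehicle was determined per replicate from vsn-normalised intensities, across three independent experiments.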
For the target UniProt O43665|O43665-2|O43665-3, the NP40-soluble protein abundance worked out at 0.837 ± 0.034.

In the case of UniProt O00567, the NP40-soluble protein abundance amounted to 1.75 ± 0.12.

Take ARID1A (UniProt O14497): the NP40-soluble protein abundance turned out to be 1.12 ± 0.12.

Regarding J3QTA6|Q9BRQ6 (UniProt Q9BRQ6), the NP40-soluble protein abundance is 1.16 ± 0.062.

For AKR1A1 (UniProt P14550), the NP40-soluble protein abundance turned out to be 0.849 ± 0.04.

As to J3QQJ5|Q9Y2L5 (UniProt Q9Y2L5), the NP40-soluble protein abundance is 0.989 ± 0.13.

Consider UniProt P17096|P17096-2, for which the NP40-soluble protein abundance stood at 1.69 ± 0.3.

Regarding AK4 (UniProt P27144), the NP40-soluble protein abundance is 0.987 ± 0.11.

For the target UniProt P12931|P12931-2, the NP40-soluble protein abundance amounted to 0.896 ± 0.015.

Turning to UniProt O14776|O14776-2, the NP40-soluble protein abundance was found to be 1.01 ± 0.084.

UniProt P17812: the NP40-soluble protein abundance worked out at 0.883 ± 0.076.

As for NUDT2 (UniProt P50583), the NP40-soluble protein abundance came out at 1.24 ± 0.23.

Consider CRKL (UniProt P46109), for which the NP40-soluble protein abundance was 0.906 ± 0.089.

With “UniProt P11388|P11388-2|P11388-3|P11388-4”, the NP40-soluble protein abundance came to 1.94 ± 0.16.

Consider NUP62 (UniProt P37198), for which the NP40-soluble protein abundance turned out to be 1.06 ± 0.053.

With K7EPN2|P22830|P22830-2 (UniProt P22830), the NP40-soluble protein abundance worked out at 0.939 ± 0.03.

As to UniProt O15111, the NP40-soluble protein abundance was 0.927 ± 0.061.

Consider UniProt O60508|Q5SRN1, for which the NP40-soluble protein abundance amounted to 1.07 ± 0.053.

Take SLC16A7 (UniProt O60669): the NP40-soluble protein abundance came to 0.966 ± 0.15.

In the case of FXR1 (UniProt P51114), the NP40-soluble protein abundance came out at 2.02 ± 0.03.

Take “P15531-2|P22392-2|Q32Q12 (UniProt Q32Q12+P22392+P15531)”: the NP40-soluble protein abundance was found to be 0.878 ± 0.04.

UniProt P54578|P54578-2: the NP40-soluble protein abundance worked out at 0.897 ± 0.02.

Take M0R2S1|P62987 (UniProt P62987): the NP40-soluble protein abundance came to 0.886 ± 0.068.

As for RPL21 (UniProt P46778), the NP40-soluble protein abundance stood at 0.856 ± 0.19.

As for “I3L3Y9|I3L4X7|Q13227|Q13227-2 (UniProt Q13227)”, the NP40-soluble protein abundance was 1.06 ± 0.11.

With PPT1 (UniProt P50897), the NP40-soluble protein abundance came out at 0.887 ± 0.11.

For the target URB1 (UniProt O60287), the NP40-soluble protein abundance came out at 1.95 ± 0.13.
